The source of these data is ChEMBL document CHEMBL4513216, “Probing the Open Global Health Chemical Diversity Library for Multistage-Active Starting Points for Next-Generation Antimalarials” (ACS Infect Dis, 2020).

Screen size: about 69,000 compounds; about 8,600 (12%) showed an effect of 50% or more. Shown is part of a subset that was picked to be rich in strong results.

The subject of this assay is Plasmodium berghei. The assay can be described thus: Screen against P. berghei liver stage (PbLuc), transformed with Luciferase, at 10uM. The assay is classed as functional, HepG2. The note with it: tested at 10 uM.
For `O=C(c1cc2c(s1)CCN2C(=O)C1CC1)N1CCCC1`, the INHIBITION is 23.3%. Then `Fc1cnc(N2CC3(CCN(CC4CC4)C3)C2)nc1`, with -81.2%; and `CN(C)C(=O)NCc1cc2n(n1)CCN(CC1[C@H]3CNC[C@@H]13)C2` (stereo not given in full), with 43.5%; and `CCC(CC)NC(=O)c1ccc2nnc(C3CCN(C(C)=O)C3)n2c1` (stereo not given), with 50.7%. As to `Cc1cc(C)cc(OCn2ccc(C(=O)O)n2)c1`, the INHIBITION is given as 39.1%. To `Cc1ccc(OCC(O)CN2CCC(Cn3cc(C)cn3)CC2)cc1` (stereo not given) belongs 33.3%; to `Cc1occc1C(=O)N1C[C@@H]2OCCN(CCN3CCCC3)[C@@H]2C1`, 66%. For `O=C(COCC1CC1)N1CCCC1c1nc(-c2ccccc2F)c[nH]1` (stereo not given), the INHIBITION amounted to 46.4%. Then `COc1cccc2c1CCCCN2C(=O)c1oc(C)nc1C`, with 53.7%; and `COc1ccc(C2=NOC(CO)C2)cc1` (stereo not given), with 35.8%; and `Cc1cnn(CCNCc2ccc(C#N)cc2)c1`, with 6.8%. `Cc1cc2cccc(C(=O)N3CCOC(CCN(C)C)C3)c2o1` (stereo not given): the INHIBITION is on record as 33%. On to `O=C(C1SCCc2sccc21)N1CCC(O)CC1` (stereo not given), for which the INHIBITION is listed as 20.1%. To `O=C(CCn1cncn1)NCCOc1cccc(Cl)c1` belongs 10.7%; to `O=C1COC2(CCN(Cc3cccs3)CC2)CN1c1ccccc1`, 26.8%. `COCCCN1C(=O)CC[C@H]2CN(c3cnc4ccccc4n3)CC[C@H]21`: the INHIBITION came to 28.5%. To `COc1cccc(-c2noc(C3CCN(CC4CCCCC4)C3)n2)c1` (stereo not given) belongs 67.9%; to `CS(=O)(=O)NCc1cc2n(n1)CCCN(Cc1nc3ccccc3[nH]1)C2`, 20.1%; to `COCC(=O)N1CCC(c2nc3ccc(-c4ccccc4)cn3n2)CC1`, -28.2%. For `Cc1nc(C2CCCN2Cc2cc(Cl)c3c(c2)OCO3)no1` (stereo not given), the INHIBITION was 44.3%.

Take `CN(C)c1cc(C2CCCN2Cc2ccccc2OCC(=O)O)ccn1` (stereo not given): the INHIBITION is on record as 24.4%. To `Cc1nc(Cn2c3c(ccc2=O)CC(N)CC3)cs1` (stereo not given) belongs 9.65%; to `Cc1cc(CN2C[C@@H]3COC[C@]3(CNC(=O)N(C)C)C2)no1`, 45.1%; to `O=C1CCC(=O)c2oc3ccc(Br)cc3c2N1`, 0.207%. Then `CCCC(=O)N1CCC(O)(Cn2c(CC)nc3ccccc3c2=O)CC1`, with 41.5%; and `CCn1c(C2CCNCC2)nn(CCCc2ccccc2)c1=O`, with 52.1%. As for `O=S(=O)(NCC1(c2cccs2)CCCC1)c1cccnc1`, the INHIBITION came out at -43.5%. Take `CCCn1cc(CN2CCC(c3[nH]ncc3S(C)(=O)=O)C2)cn1` (stereo not given): the INHIBITION is on record as 45.6%.

As to `CC(c1cccs1)N(C)Cc1cnc(-c2ccccn2)nc1` (stereo not given), the INHIBITION came to 66.5%.

With `Cn1c(=O)oc2ccc(NC(=O)N3CCc4ccccc4C3)cc21`, the INHIBITION stood at -3.43%.
